In the library only some 8.7% were active in any assay of this set; here they are far more common.
VACV Venus inh – vaccinia inhibition (Venus reporter); Vaccinia virus Venus reporter expression, fluorescence; Potency, µM (series often up to 36.5 µM), without a hit: at the top dose activity change, negative = inhibition, usual class: inhibitors; 330,000 tested, 0.46% active; calls by dose curve; tested in A549 cells; also: nearly all actives have a fitted effect of over 30% in size
Pf growth 48h – P. falciparum growth inhibition at 48 hours (one generation). 310,000 tested, 5.9% active. Potency, µM (titrated, usually from 28.7 µM), for the others: top-dose activity change, negative = inhibition, actives largely listed as inhibitors. P. falciparum luciferase growth in erythrocytes, 48 h. AID 504832
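Luminescence readout; reporter = integrated firefly luciferase in P. falciparum. RBC culture at 2% hematocrit, 0.1% parasitemia final, 37 C/5% CO2; decreased signal taken as growth inhibition.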
Pf growth 96h – P. falciparum growth inhibition at 96 hour, primary screen for plastid delayed-death inhibitors; Potency, µM (highest dose often 28.7 µM), without a hit: at the highest dose activity change, negative = inhibition, hits mostly inhibitors; 320,000 tested, 6.9% active; P. falciparum luciferase reporter growth, 96 h
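Infected RBCs, 2% Hct / 0.05% parasitemia final; luciferase-reporter P. falciparum; cpd 96 h, 37 C, 5% CO2; luciferase detection reagent; luminescence.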
AMA1-RON2 inh – inhibitors of Plasmodium falciparum AMA1-RON2 interaction; AlphaScreen AMA1-biotinylated RON2 peptide binding; Potency, µM (top dose mostly 58.2 µM), for inactives: at the top dose activity change, negative = inhibition, hits mostly inhibitors; 360,000 tested, 0.2% active; AID 720542;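 also: 0% = vehicle wells and -100% = peptide control; nearly all actives have a fitted effect of over 45% in size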
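AMA1 (3D7) with his tag at 25 nM final met compounds first, then biotinylated RON2 peptide at 25 nM; detection used donor plus acceptor beads, 10 µg/mL apiece, read by AlphaScreen after 30 min at room temperature.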
VACV mCherry inh – inhibitors of vaccinia virus infection (mCherry reporter signal). AID 720579. Vaccinia virus mCherry reporter infection, fluorescence. 310,000 tested, 0.63% active. Potency, µM (top dose mostly 36.5 µM), for the others: at the highest dose activity change, negative = inhibition, actives largely listed as inhibitors; calls by dose curve; tested in A549 cells; also: nearly all actives have a fitted effect of over 35% in size
Numbers without * were called inactive; [ ] = remark or other dose. Unless noted, calls follow the shape of the dose curve; as a rule, active = well fitted curve in the direction sought with a large enough effect; inconclusive = small, poorly fitted or top-dose-only effect, or another doubt; inactive = no such curve, though single readings can be large; an effect the other way counts as inactive or inconclusive. Unless noted, % is scaled to controls: 0 for no effect and ±100 for the full control effect; potency is read from the fitted curve at half-maximal effect.

How did COc1ccc(N(CC(=O)NC2CC3CCC2C3)S(=O)(=O)c2ccc(C)cc2)cc1 (stereo not given) do in these assays?
VACV Venus inh: -24%; Pf growth 48h: -18%; Pf growth 96h: 13µM*; AMA1-RON2 inh: 7%; VACV mCherry inh: -1%

What do the screens show for `Cc1ccc(-n2ncc3c2CC(C)(C)CC3NC(=O)CCn2cncn2)cc1` (stereo not given)?
VACV Venus inh: -12%; Pf growth 48h: -6%; Pf growth 96h: 10µM*; AMA1-RON2 inh: 21%; VACV mCherry inh: -16%

What do the screens show for `Cc1cc(C)cc(OCC(=O)NC2CCCc3ccccc32)c1` (stereo not given)?
VACV Venus inh: -5%; Pf growth 48h: inconclusive; Pf growth 96h: 8.3µM*; AMA1-RON2 inh: -8%; VACV mCherry inh: -16%

How did Cc1nc2c(n1C1CCCCC1)C(=O)c1ccccc1C2=O do in these assays?
VACV Venus inh: 3%; Pf growth 48h: 1.9µM*; Pf growth 96h: 1.3µM*; AMA1-RON2 inh: -6%; VACV mCherry inh: -7%

How did CCc1nn2c(=O)c(S(=O)(=O)Nc3ccc(OC)c(Cl)c3)c(C)nc2s1 do in these assays?
VACV Venus inh: -5%; VACV mCherry inh: -4%

What do the screens show for `O=C(O)C1Nc2ccc(Br)cc2C2C=CCC12` (stereo not given)?
Pf growth 48h: 1%; Pf growth 96h: 40%; AMA1-RON2 inh: 10µM*

What do the screens show for `C/C(=C\c1ccc(Br)cc1)C(=O)c1c(C)cc(C)[nH]c1=O`?
Pf growth 48h: 15%; Pf growth 96h: 10µM*; AMA1-RON2 inh: 0%

How did Cc1ccc(-c2nnc3c4ccccc4c(C)nn23)cc1NC(=O)c1ccccc1 do in these assays?
VACV Venus inh: -4%; VACV mCherry inh: -9%

What do the screens show for `COc1ccc(Cc2nc3ccc(C(=O)N4CCCCC4CCO)cc3o2)cc1` (stereo not given)?
VACV Venus inh: -15%[7.34 µM]; Pf growth 48h: -21%; Pf growth 96h: 7.4µM*; AMA1-RON2 inh: 0%; VACV mCherry inh: inactive[7.34 µM]

Results for CCOC(=O)c1c(C)[nH]c(C(=O)OCC(=O)Nc2cc(Cl)ccc2OC)c1C ?
Pf growth 48h: -3%; Pf growth 96h: 21%; AMA1-RON2 inh: -8%

What do the screens show for `COc1ccc(CN(C(=O)CSc2nnc(-c3c[nH]c4ccccc34)o2)c2ccc(F)cc2)cc1OC`?
VACV Venus inh: 10µM*; Pf growth 48h: 4.1µM*; Pf growth 96h: inconclusive; AMA1-RON2 inh: -22%; VACV mCherry inh: 10µM*

Results for CC(C)(C)n1nnnc1C(c1ccccc1)N1CCN(C(=O)c2ccco2)CC1 (stereo not given) ?
VACV Venus inh: -4%; AMA1-RON2 inh: 5%; VACV mCherry inh: -3%

Results for COc1ccc(N(CC(=O)NC2CC3CCC2C3)S(=O)(=O)c2ccc(C)cc2)cc1OC (stereo not given) ?
VACV Venus inh: 26%; Pf growth 48h: inconclusive; Pf growth 96h: 23%; AMA1-RON2 inh: -2%; VACV mCherry inh: 11%

Results for CN(C)c1ccc(C(=O)Nc2nnc(C3=COCCO3)o2)cc1 ?
VACV Venus inh: -3%; Pf growth 48h: 36%; Pf growth 96h: 39%; AMA1-RON2 inh: 42%; VACV mCherry inh: inactive

How did CC(=O)Nc1cccc(NC(=O)/C=C/c2ccc(S(=O)(=O)N3CCOCC3)cc2)c1 do in these assays?
VACV Venus inh: -9%; AMA1-RON2 inh: -3%; VACV mCherry inh: inactive

What do the screens show for `COc1cc2nc(CN3CC=C(c4ccccc4)CC3)[nH]c(=O)c2cc1OC`?
VACV Venus inh: inconclusive; AMA1-RON2 inh: 21%; VACV mCherry inh: 5.6µM*

What do the screens show for `CC(C)(C)n1ncc2c(=O)n(Cc3ccccc3Br)cnc21`?
Pf growth 48h: 2.9µM*; Pf growth 96h: inconclusive

Results for CC(C)Oc1ccc(CNC(=O)c2cccc(NC(=O)N3CCSc4ncccc43)c2)cc1 ?
VACV Venus inh: -15%; VACV mCherry inh: -14%

What do the screens show for `CCC(=O)c1ccc(OCC(=O)Nc2ccc(N3CCOCC3)cc2N2CCOCC2)cc1`?
Pf growth 48h: inconclusive; Pf growth 96h: 2.9µM*; AMA1-RON2 inh: -10%

How did CCO[C@H]1OC(C(=O)N2CCN(Cc3ccc4c(c3)OCO4)CC2)=C[C@@H](c2ccc(Br)cc2)[C@@H]1CCCO do in these assays?
VACV Venus inh: inconclusive; Pf growth 48h: 10µM*; Pf growth 96h: 5.2µM*; AMA1-RON2 inh: -26%; VACV mCherry inh: inconclusive

How did COc1cc(C(=O)NCc2cc3ccccc3n2C)cc(OC)c1OC do in these assays?
Pf growth 48h: 9%; Pf growth 96h: 33%; AMA1-RON2 inh: -9%

What do the screens show for `CC(=O)c1ccc(N2CCN(C(=O)c3cc(-c4ccncc4)nc4ccc(Br)cc34)CC2)cc1`?
VACV Venus inh: 1%; Pf growth 48h: 13µM*; Pf growth 96h: -15%; AMA1-RON2 inh: 0%; VACV mCherry inh: -10%

Results for COc1ccc(S(=O)(=O)Nc2ccc(F)c(F)c2)cc1Cl ?
VACV Venus inh: -15%; Pf growth 48h: 14%; AMA1-RON2 inh: 8%; VACV mCherry inh: inconclusive

Results for COc1ccc2nc(C)cc(Nc3ccc(C)cc3)c2c1 ?
VACV Venus inh: -12%; Pf growth 48h: inconclusive; Pf growth 96h: 9%; AMA1-RON2 inh: 0%; VACV mCherry inh: inconclusive

Results for CCOC(=O)c1c(-c2ccc(OC)cc2)csc1NC(=O)CCN1CCOCC1 ?
VACV Venus inh: -15%; Pf growth 48h: 12µM*; Pf growth 96h: 5.9µM*; AMA1-RON2 inh: inconclusive; VACV mCherry inh: -10%

What do the screens show for `CN(Cc1ccc(C#CCCO)cc1)CC1CCCN(CCc2ccc(Cl)cc2)C1` (stereo not given)?
Pf growth 48h: 5.2µM*; Pf growth 96h: -12%; AMA1-RON2 inh: -11%

Results for Cc1nc2ccccn2c1C(=O)NC1CCCc2ccccc21 (stereo not given) ?
VACV Venus inh: -27%; Pf growth 48h: 9.3µM*; Pf growth 96h: inconclusive; AMA1-RON2 inh: 4%; VACV mCherry inh: inconclusive

How did CCOc1ccc2nc(SCC(=O)NC(=O)NCc3ccco3)sc2c1 do in these assays?
VACV Venus inh: -24%; Pf growth 48h: -1%; Pf growth 96h: 34%; AMA1-RON2 inh: -6%

What do the screens show for `O=C(N[C@@H](Cc1ccccc1)C(=O)CCl)OCc1ccccc1`?
VACV Venus inh: 10µM*; Pf growth 48h: 2%; Pf growth 96h: 24%; AMA1-RON2 inh: 0%; VACV mCherry inh: 10µM*

What do the screens show for `CC(CNS(=O)(=O)c1ccc2c(c1)CC(=O)N2C)c1ccccc1` (stereo not given)?
VACV Venus inh: -15%; Pf growth 48h: 9.3µM*; Pf growth 96h: 10µM*; AMA1-RON2 inh: -7%; VACV mCherry inh: -26%

How did CCn1c(=NC(=O)CS(=O)(=O)c2ccc(F)cc2)sc2cccc(OC)c21 do in these assays?
VACV Venus inh: -19%; Pf growth 48h: 12µM*; Pf growth 96h: inconclusive; AMA1-RON2 inh: -1%; VACV mCherry inh: -10%

Bioassay records: PubChem, National Center for Advancing Translational Sciences (NCATS)
